Shown are actives, neighbours in structure and some others; about 1.6% of the full set was active somewhere.
eIF4E-4G inh – inhibitors of eIF4E and eIF4G interaction in translation initiation | P63073+Q04637 | TR-FRET eIF4E-eIF4GI(517-606) binding, 2 h | inhibition, % at 21.7 µM | 220,000 compounds, 0.37% hits;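 active = inhibition above about 30%, limit read from the data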
PABP1 MLLE inh – blocks PAM2 peptide binding to the PABP1 MLLE domain. P11940. GST-MLLE / FITC-PAM2 fluorescence polarization. inhibition, % at 20 µM. 360,000 compounds, 0.36% hits. AID 588489; in the data active = inhibition above about 35%, passing the limit was not always enough
eIF4H FP inh – inhibitors of RNA binding by human eIF4H; Q15056; eIF4H fluorescence polarization binding assay; inhibition, % at 35 µM; 290,000 compounds, 0.94% hits;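 also: calls also rest on retests at 20 µM and on dose response follow-up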
PERK inh – blocks human PERK kinase. 220,000 compounds, 0.17% hits. CHO PERK-DD fusion, SEAP luminescence translation reporter. AID 1416. Q9NZJ5. inhibition, % at 5.6 µM;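 active = inhibition above the mean inhibition of all tested compounds plus 3 SD, set separately per screening campaign, cut at about 2.9% in these data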;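 also: PERK kinase domain activated by AP20187 dimerizer at 100 nM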
PABP polyA inh – PABP-poly(A) binding inhibition | inhibition, % at 35 µM | 290,000 compounds, 1% hits | AID 2014 | PABP-poly(A) RNA binding, fluorescence polarization | P11940;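 also: calls also rest on retests at 20 µM and on dose response follow-up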
Hits are given with their value; 0 = inactive; ? = inconclusive; - = no result given; + = active, no number; [ ] = dose if it differs, or a comment. Unless noted, no rule for the calls is given here.

SMILES | eIF4E-4G inh | PABP1 MLLE inh | eIF4H FP inh | PERK inh | PABP polyA inh
O=C(O)c1ccccc1C(=O)Nc1nccs1 | 72 | 0 | 0 | 0 | 0
Cc1[nH]c2ccccc2c1/C=C(\C#N)C(=O)NC1CC1 | - | 0 | 0 | - | 0
CC(C)C(NC(=O)C12CC3CC(CC(C3)C1)C2)C(=O)NC1=NCCS1 (stereo unspecified) | 40 | - | 0 | 0 | 0
Cn1nc(C(=O)Nc2cccc(S(=O)(=O)N3CCCCC3)c2)c2ccccc2c1=O | - | 0 | - | - | -
COc1ccc(NS(=O)(=O)c2cc(NC(=O)C3CC3)ccc2N2CCOCC2)cc1 | 0 | 0 | 0 | 0 | 0
COc1ccc2nc3cc(Cl)ccc3c(C#N)c2c1 | 0 | 54 | 0 | 0 | 0
Cc1cccn2c(CNCCCn3ncc4ccccc43)c(C(=O)N3CCCCC3)nc12 | 0 | 0 | 0 | 0 | 53.2
Cc1n[nH]c(C)c1-c1nc2ccccc2[nH]1 | 0 | 0 | 0 | 0 | 0
O=c1[nH]c(CN2CCCCC2)ccc1O | - | 45 | - | - | -
COc1ccc([C@H]2C=C(C(=O)O)O[C@@H](OCc3ccc(CO)cc3)C2)cc1 | 0 | 0 | 0 | - | 0
COc1cc(COc2ccc3c(C)c(Cc4ccccc4)c(=O)oc3c2C)cc(OC)c1OC | 0 | 0 | 0 | 0 | 0
CCOC(=O)c1sc2nc(C)nc(NC3CCC(O)CC3)c2c1C (stereo unspecified) | - | 0 | 0 | - | 0
CS(=O)(=O)Nc1ccc(C(=O)NCCSC2CCCCC2)cc1 | 0 | 0 | 0 | 0 | 0
COc1ccc(C(=O)CSc2nnc(-c3ccco3)c(-c3ccco3)n2)cc1 | 0 | 0 | 0 | 0 | 74.6
COc1ccc(C)cc1-n1nnnc1SCc1csc(C)n1 | 0 | 0 | 0 | 0 | 0
Cc1ccc(CNC(=O)CCCC(=O)Nc2cc(C)on2)cc1 | 0 | 0 | 0 | 0 | 0
C/C(N)=C(/C#N)C(=O)CN1C(=O)NC(Cc2c[nH]c3ccccc23)C1=O (stereo unspecified) | - | 0 | 57.2 | - | 0
Nc1nc(Cl)cc(-c2ccccc2)n1 | 0 | 0 | 0 | 0 | 0
CC(=O)Nc1ccc(S(=O)(=O)Nn2cnnc2)cc1 | 0 | 0 | 0 | 0 | 0
Cc1cc2cc(C(c3nnnn3Cc3ccco3)N3CCCCC3)c(=O)[nH]c2cc1C (stereo unspecified) | 0 | 0 | 57 | 0 | 54
COc1ccc(NC(=O)Nc2ccc([N+](=O)[O-])cc2)cn1 | - | 58 | 82 | - | 51
COc1ccc2nc(N=Nc3c(O)ccc4ccccc34)sc2c1 | 0 | - | 0 | 0 | 0
CCOC(=O)c1c(-c2ccccc2)csc1NC(=O)CSc1nncs1 | 0 | 0 | 0 | 0 | 79.6
O=C(N/C(=C/c1cccc([N+](=O)[O-])c1)C(=O)N1CCCCC1)c1ccco1 | - | 0 | 0 | - | 0
NS(=O)(=O)c1ccc(CCNC(=O)c2ccc([N+](=O)[O-])s2)cc1 | - | 0 | 0 | - | 0
SMILES | eIF4E-4G inh | PABP1 MLLE inh | eIF4H FP inh | PERK inh | PABP polyA inh
COc1cc(/C=N/NC(=O)C(=O)NCc2ccco2)ccc1O | 0 | 0 | 0 | 0 | 0
Cc1ccc(/C=C2\Oc3cc(OCC(=O)NN)ccc3C2=O)o1 | - | 0 | 72.6 | - | 0
CSc1c(C#N)c(N)nc2sc(C(=O)c3ccccc3)c(N)c12 | 0 | 0 | 85 | 0 | 60
COCCCNC(=O)c1cccc2c(=O)c(C)c(-c3ccccc3)oc12 | 0 | 0 | 0 | 0 | 0
COc1ccc(C(=O)CSc2nnc(-c3ccco3)n2C)cc1 | 0 | 0 | 0 | 0 | 0
CCCCOC(=O)c1ccc(NC(=O)COC(=O)C2CSC3(C)CCC(=O)N23)cc1 (stereo unspecified) | - | 0 | - | - | -
O=C1NCCN(Cc2ccc(Cl)c(F)c2)C1CC(=O)N1CCc2ccccc2C1 (stereo unspecified) | 0 | 0 | 53.8 | 0 | 0
O=[N+]([O-])c1ccc(CSc2ccc(S(=O)(=O)N3CCOCC3)cn2)cc1 | - | 37 | - | - | -
COc1ccc(NC(C)=[N+](C)CCNS(=O)(=O)c2ccc(Cl)cc2)cc1 | - | 0 | 0 | - | 56
CC12CCC(O)CC1=CCC1C2CCC2(C)C1CCC21CCC(=O)O1 (stereo unspecified) | 0 | 0 | 11.7 | 0 | 66.1
NC(=O)N(CCC(=O)O)c1ccccc1 | 0 | 0 | 62.9 | 0 | +
COc1ccc(C(=O)Nn2cnnc2)cc1OC | 0 | 0 | 88.7 | 0 | 72.5
Cc1ccc2nc(/C(C#N)=C\c3ccc(Oc4ccc([N+](=O)[O-])cn4)cc3)[nH]c2c1 | 0 | 0 | ? | 0 | 0
Cc1cc(C)nc(NC(=S)Nc2cccc(F)c2)c1 | 0 | 0 | 0 | 0 | 0
COC(=O)C1=C(O)/C(=C\c2sccc2C)N=C1C | 0 | 0 | 64.7 | 0 | 4.9
CCOc1cc(-n2cnnn2)c(OCC)cc1NC(=O)c1cc2ccc(N(CC)CC)cc2oc1=O | - | - | - | 0 | -
CCCOc1ccc(Cl)cc1/C=C1/C(=O)ON=C1C | - | 0 | 0 | - | 0

Source: PubChem
